Chronic BCR inh: blocks chronic active B-cell receptor signaling. ABC-DLBCL IkBa-CBG/CBR reporter, luminescence ratio, 4 h. Potency, µM (doses to about 46.1 µM), inactives show at the highest dose activity change, negative = inhibition, most hits filed as inhibitors. 0.05% of 340,000 active. AID 493014; active = well fitted inhibition curve with a large enough effect in the signal ratio, with a control signal flat, not every such curve was filed as active; inconclusive = small, poorly fitted or top-dose-only effect, or effect the other way, or a change in a side signal; the % refers to the signal ratio;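 also: potency is read from the fitted curve at half-maximal effect; plate controls were basal doxycycline-induced cells for no effect and cells given 10 µM MG132 for full effect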
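TMD8 human ABC-DLBCL cells with doxycycline-inducible IκBα–green luciferase fusion and unfused red luciferase, in 0.5% FBS medium; compounds up to 46 uM, 4 h at 37C. Green/red luminescence ratio, filter-overlap corrected, fitted to concentration-response curves.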
D3 ag: agonists of human D3 dopamine receptor. P35462. max activation, %. D3R DiscoveRx beta-arrestin cells, luminescence, 90 min. 0.58% of 410,000 active. AID 652048; in the data active = max activation above about 30%; also: 0% is about no effect
Target sequence (P35462 whole entry, looked up): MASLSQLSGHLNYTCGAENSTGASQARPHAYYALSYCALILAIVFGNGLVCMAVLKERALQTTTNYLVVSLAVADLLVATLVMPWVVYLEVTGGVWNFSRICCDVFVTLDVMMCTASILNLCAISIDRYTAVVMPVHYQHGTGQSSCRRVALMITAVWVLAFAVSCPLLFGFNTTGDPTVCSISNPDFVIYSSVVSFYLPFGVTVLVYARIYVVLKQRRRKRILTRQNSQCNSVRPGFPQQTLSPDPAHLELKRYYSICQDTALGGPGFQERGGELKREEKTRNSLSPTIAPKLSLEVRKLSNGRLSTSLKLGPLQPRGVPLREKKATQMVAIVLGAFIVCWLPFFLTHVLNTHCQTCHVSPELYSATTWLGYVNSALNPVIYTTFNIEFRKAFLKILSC
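Agonist-mode cell screen: cells plated at 1500/well and incubated overnight at 37 °C, then exposed to library compounds for 90 min at 37 °C. Detection reagent was added for 30–60 min at room temperature, and luminescence was read.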
D1 antagonist: human D1 dopamine receptor antagonism. HEK293 TREx D1 cells, calcium flux, dopamine EC80; active compounds read low. activity change, negative = inhibition, % at 10 µM. 3.2% of 360,000 active. AID 504652; in the data active = activity change below about -30%; also: % is scaled to controls: 0 for no effect and ±100 for the full control effect
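Cells carrying a force-coupled, tetracycline-inducible human D1 receptor report calcium flux. Each well gets a 10 s baseline, compound with 180 s monitoring, then an EC80 dopamine stimulus with a second 180 s kinetic read.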
DRD3 antagonist: antagonists of human D3 dopamine receptor; P35462; D3R cells, DiscoveRx beta-arrestin luminescence, antagonist mode; active compounds read low; max response, negative = inhibition, %; 2.5% of 360,000 active; in the data active = max response below about -50%; inconclusive = no clear call, values can overlap the other calls; also: % is scaled to controls: 0 for no effect and ±100 for the full control effect
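Cells plated overnight at 1500 cells/well, then exposed to library compounds with dopamine controls for 90 minutes at 37 degrees C. DiscoveRx reagent added for 30–60 minutes at room temperature; luminescence read, quantitative HTS format.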
D1 ag: agonists of human D1 dopamine receptor | HEK293 T-REx D1 cells, calcium flux, agonist mode | 1% of 360,000 active | P21728 | activation, % at 2 µM; in the data active = activation above about 30%; also: 0% is about no effect
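Agonism was scored from calcium flux recorded over 180 s (1 read/s) after pintool compound addition, following a 10-cycle baseline. Cells were inducible force-coupled HEK293 TREx D1, plated overnight at 30 C and loaded with no-wash calcium dye.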
D1 potentiator: enhances dopamine response at the human D1 receptor; potentiation, % at 10 µM; 0.036% of 360,000 active; HEK293 TREx D1 cells, calcium flux, dopamine EC20 potentiation; in the data active = potentiation above about 30%; also: 0% is about no effect
* = called active by the depositor; ? = inconclusive; · = no result shown. An excerpt weighted towards active compounds, which were near 6% of everything screened.

SMILES | Chronic BCR inh | D3 ag | D1 antagonist | DRD3 antagonist | D1 ag | D1 potentiator
CC(Cc1ccc2c(c1)OCO2)NO (stereo not given) | · | -11.8 | · | · | · | ·
COc1ccc2oc(=O)c(C(=O)OCc3ccccc3)cc2c1 | ? | -2.8 | -17.8 | -11.7 | -0.3 | -2.2
Cc1cccc(-n2c(O)c(/C=C/C=Nc3ccccc3)c(=O)[nH]c2=O)c1 | -12.2% | -5.9 | -1.5 | -23.8 | 34.5* | 2.2
Cn1c(O)c(/C=C/C=Nc2ccccc2)c(=O)n(C)c1=S | 25.2% | -1.1 | 1.7 | 0.0 | 64.1* | 4.5
C1=C(c2c[nH]c3ccccc23)CCNC1 | -1.3% | · | -2.7 | · | 3.3 | -3.3
CC1=NN(C(=O)c2ccoc2C)C(O)(C(F)(F)F)C1 (stereo not given) | ? | 17.2 | 12.8 | 5.2 | 4.0 | 0.4
O=C(COc1ccccc1)c1cn(Cc2ccccc2)c2ccccc12 | ? | 3.8 | -21.1 | ? | 30.2* | -8.8
CC1(C)CC(=O)C2=C(C1)NC(=O)C21C(C(=O)OC(C)(C)C)=C(N)Oc2ccc(Br)cc21 (stereo not given) | 3.1% | 30.6* | 4.8 | 30.5 | 5.0 | 7.5
COc1ccc(C(=O)C(Cc2ccccc2)N(C)C)cc1 (stereo not given) | 7.9% | -13.0 | -8.2 | 8.7 | 3.2 | -5.5
CC1(C)CN=C(Nc2ccc(F)c(Cl)c2)S1 | ? | -3.2 | 1.6 | -1.7 | 33.9* | 4.9
CCC(=O)c1cn(Cc2ccccc2)c2ccccc12 | -0.6% | 1.3 | 2.0 | 5.1 | 1.7 | -6.9
CN1C2CCC1/C(=C/c1ccccn1)C(=O)/C2=C\c1ccccn1 | ? | -19.9 | 1.8 | -69.7* | 5.8 | 3.4
Fc1ccc(C(OCCN2CCCC2)c2ccc(Br)cc2)cc1 (stereo not given) | ? | -39.1 | -5.3 | -73.3* | 25.3 | -5.8
CC(C)N1CC=C(c2c[nH]c3ccccc23)CC1 | 1.8% | -20.9 | 0.7 | -57.6* | 4.6 | 7.8
CCOC(=O)C1(CCOc2ccccc2)CCN(Cc2ccc(C)s2)CC1 | -0.2% | -16.4 | 6.6 | -50.3* | 4.9 | -3.4
COc1ccc(C(CNC(=O)c2ccc3c(c2)CCC3)N(C)C)cc1 (stereo not given) | -0.4% | -12.3 | 16.1 | -80.6* | 21.8 | -4.6
c1ccc(CCCN2CCN(CCOC(c3ccccc3)c3ccccc3)CC2)cc1 | · | -7.1 | · | -75.6* | · | ·
COC(=O)C1=C(c2ccc(F)cc2OCc2ccccc2)C[C@@H]2CC[C@H]1N2C(=O)NC1CCN(Cc2ccccc2)CC1 | ? | -7.7 | · | -108.2* | 1.8 | 4.0
Cc1ccc2c(c1)=C(c1ccccc1)N(O)CC(=O)N=2 | ? | 6.4 | -2.2 | 0.0 | 4.1 | 2.4
C=C(COC(=O)CCC(=O)O)CC1CC(O)[C@]2(C)OC3CC4OC5C[C@]6(C)O[C@]7(C)CCC8OC9C[C@]%10(C)OC%11C(C)=CC(=O)OC%11CC%10OC9C[C@@H](C)C8OC7CC6O[C@]5(C)C/C=C\C4OC3CC2O1 (stereo not given in full) | 1.6% | -7.2 | -13.1 | 4.5 | 1.3 | -3.1
Fc1ccc(C(OCCN2CCCC2)c2ccc(F)cc2)cc1 | -8.8% | -46.4 | 7.2 | -61.5* | 8.4 | -0.9
COc1ccc(C(c2nnnn2-c2c(C)cccc2C)N2CCC3(CC2)C(=O)NCN3c2ccccc2)cc1 (stereo not given) | · | -8.1 | · | -54.2* | · | ·
O=c1[nH]c2ccccc2n1C1CCN(C(c2ccccc2OC(F)(F)F)c2nnnn2-c2ccc3c(c2)OCCO3)CC1 (stereo not given) | · | 34.8* | · | 13.3 | · | ·
CC(=O)OCC1=C(C(=O)O)N2C(=O)[C@@H](N)[C@H]2SC1 | · | -10.7 | · | · | · | ·
CN1CC[C@]23c4c5ccc(O)c4O[C@H]2[C@@H](O)C=C[C@H]3[C@H]1C5 | · | -15.1 | · | · | · | ·
SMILES | Chronic BCR inh | D3 ag | D1 antagonist | DRD3 antagonist | D1 ag | D1 potentiator
CC(=O)O[C@H]1C[C@H](O[C@H]2[C@@H](O)C[C@H](O[C@H]3[C@@H](O)C[C@H](OC4CC[C@@]5(C)C(CC[C@@H]6[C@@H]5CC[C@]5(C)[C@@H](C7=CC(=O)OC7)[C@@H](O)C[C@]65O)C4)O[C@@H]3C)O[C@@H]2C)O[C@H](C)[C@H]1O[C@@H]1O[C@H](CO)[C@@H](O)[C@H](O)[C@H]1O (stereo not given in full) | · | 6.3 | · | · | · | ·
COC(=O)C1=C(c2ccc(OCc3ccccc3)cc2)C[C@@H]2CC[C@H]1N2C(=O)NCCCc1ccccc1 | -4.0% | -9.4 | 17.6 | -50.8* | 18.1 | -3.2
CC/C(=C\C=C\[C@@H]1C=C[C@@H]2CCC[C@H]2[C@@H]1C(=O)c1ccc[nH]1)[C@@H]1O[C@@H]([C@@H](C)C(=O)O)CC[C@@H]1C | ? | 2.7 | -59.7* | 8.6 | 28.8 | -7.4
Cc1[nH]c2ccccc2c1CCCNC1CCCCC1 | -1.0% | -29.0 | -1.8 | ? | 36.8* | -3.3
COC(=O)C1=C(c2ccccc2OCc2ccccc2)C[C@@H]2CC[C@H]1N2C(=O)NCc1ccccc1 | ? | -11.5 | · | -12.9 | 0.7 | 0.4
CCCCCc1nc2c(c(=O)c3ccccc3n2C)c(=O)n1C1CCCCCC1 | -9.7% | 0.5 | -54.9* | -13.4 | 190.9* | 7.1
Fc1ccc(C(OCCN2CCN(CCCc3ccccc3)CC2)c2ccc(F)cc2)cc1 | · | -16.8 | · | · | · | ·
CC(=O)Nc1ccc(CC(=O)N2CCN(Cc3ccccc3)CC2)cc1 | 1.5% | -12.1 | 15.3 | -16.6 | 3.2 | 11.2
CC1(C)CN=C(Nc2ccc(F)c(F)c2)S1 | ? | -0.8 | -8.2 | 12.0 | 20.1 | ·
CC(=O)OC1(c2ccccc2)CCN(CCc2ccccc2)CC1 | · | -10.6 | · | · | · | ·
CCCCn1nnnc1C(c1cccc2ccccc12)N1CCC2(CC1)C(=O)NCN2c1ccccc1 (stereo not given) | · | -10.3 | · | ? | · | ·
CCCCCCCCCC(CC)c1ccc(S(=O)(=O)O)cc1 (stereo not given) | · | -12.8 | · | · | · | ·
OCCCBr | · | 5.5 | · | · | · | ·
COC(=O)C(c1ccccc1)C1CCCCN1 (stereo not given) | · | -14.5 | · | · | · | ·
CCC(=O)O[C@](Cc1ccccc1)(c1ccccc1)[C@H](C)CN(C)C | · | 55.4* | · | · | · | ·
Clc1ccc(CNC2CN3CCC2CC3)cc1 (stereo not given) | -0.4% | -2.3 | -74.6* | 2.9 | 3.8 | -7.8
CCC(=O)OC(Cc1ccccc1)(c1ccccc1)[C@H](C)CN(C)C (stereo not given in full) | 4.0% | 0.0 | · | 1.2 | · | ·

Screens as filed in PubChem BioAssay.
